# Data as given in PubChem BioAssay.
# Where “and” joins values, the source holds several entries; their conditions need not be identical. Equal values may be shown once. A structure can be active in one record and inactive in another. Calls of active or inactive are those of the source. Cut-off read from the data, not from the text of the source, unless noted: active = inhibition above about 80%; inactive = the rest.
# Tests used:
# [1] = LFS_MB_1R medulloblastoma cell growth inhibition, synergistic combos for chromothripsis tumors, cisplatin or BGB combos (AID 1671452); settings: LFS_MB_1R medulloblastoma cells, stronger effect = higher value;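 note: cells exposed for 96 hours before readout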
# [2] = CRL2098 osteosarcoma cell growth inhibition, synergistic combos for chromothripsis tumors, BGB or cisplatin IC20 combos (AID 1671454); settings: CRL2098 osteosarcoma cells, drug combinations, stronger effect = higher value;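 note: cells exposed for 96 h before readout; 0% = vehicle DMSO and 100% = killing by high DMSO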
# [3] = HD-MB03 medulloblastoma cell growth inhibition, synergistic combos for chromothripsis tumors, BGB or cisplatin IC20 combos (AID 1671455; in the data active = inhibition above about 83%;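 note: 0% = vehicle DMSO and 100% = high DMSO as cytotoxic control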); settings: HD-MB03 medulloblastoma cells, stronger effect = higher value
# [4] = UWB1.289 ovarian carcinoma cell growth inhibition, synergistic combos for chromothripsis tumors, BGB or cisplatin combos (AID 1671456); settings: UWB1.289 ovarian carcinoma cells, stronger effect = higher value;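 note: cells exposed to compound for four days; 0% = vehicle DMSO and 100% = killing by high DMSO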
# [5] = LFS_MB_2R medulloblastoma cell growth inhibition, synergistic combos for chromothripsis tumors, cisplatin combos (AID 1671457); settings: LFS_MB_2R medulloblastoma cells, stronger effect = higher value;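 note: cells exposed to compound for four days before readout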
# [6] = UWB1.289_BRCA1 ovarian cancer growth, cell-based, BGB or cisplatin combinations (AID 1671459); settings: UWB1.289 BRCA1 ovarian carcinoma, drug combinations, stronger effect = higher value
# [7] = human astrocyte viability loss, single and combined drugs, cytotoxicity control for chromothriptic childhood tumor combination screen, cell-based, BGB or cisplatin IC20 combos (AID 1671460); settings: Human astrocytes, drug combinations, stronger effect = higher value;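 note: cells exposed to compounds for 96 hours before viability readout; 0% = vehicle and 100% = killing control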
# [8] = growth inhibition of CRL1545 osteosarcoma cells, cell-based, cisplatin and BGB IC20 combos (AID 1671464); settings: stronger effect = higher value;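 note: cells exposed to compound for 96 hours before readout; 0% = vehicle DMSO and 100% = high DMSO killing control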
# [9] = liver-stage malaria parasite growth inhibition, primary screen, cell-based, HepG2, luciferase luminescence, HepG2 viability (AID 624349; in the data active = parasite load remaining mostly below about 12%, no sharp cut-off; inactive = mostly above about 10%;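 note: 100% = mean of DMSO negative control wells on the same plate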); settings: P. berghei liver stage in HepG2, luciferase luminescence, concentration not given here; parasite load remaining: stronger effect = lower value; viability: measured here: HepG2 viability without parasites
# [10] = inhibitors of Cryptococcus chitosan production, flow cytometry, Cibacron Brilliant Red staining (AID 1347148; call rule not given here;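 note: compound exposure lasted three days at 37 degrees C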); settings: Cryptococcus neoformans chitosan, stronger effect = lower value; at 10 µM unless noted
# [11] = circadian clock period modulators, cell-based, LOPAC library, luminescence reporter (AID 2774; call rule not given here;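 note: values are relative to mean of DMSO wells on each plate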); settings: circadian reporter cells, at 7 µM, actives lie on both sides
# [12] = hESC survival regulators, cell-based (AID 493140; call rule not given here;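 note: cells exposed to compounds for four days before counting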); settings: human embryonic stem cell survival screen; stronger effect = higher value
# [13] = system: Hepatitis C virus NS3 helicase; experiment: HCV NS3 helicase inhibitors, primary screen, biochemical, fluorescence polarization, LOPAC1280 library (AID 687035; in the data active = inhibition above about 37%); settings: Purified HCV NS3 helicase, Cy5-dT15 ssDNA binding fluorescence polarization; stronger effect = higher value; concentration not given here
# [14] = Cy5 fluorescence quenching or enhancement artefacts, artefact control for HCV NS3 helicase inhibitor project, biochemical, LOPAC1280 (AID 687037; call rule not given here); settings: Cy5-DNA-NS3h complex fluorescence interference counterscreen
# [15] = phospholipid biosynthesis inhibitors in animal cells, primary screen, cell-based, LOPAC library, screen 4 (AID 1347384; call rule not given here); settings: phospholipid biosynthesis inhibition screen, at 10 µM
# [16] = target: NAD(+) hydrolase SARM1 (Homo sapiens) (UniProt Q6SZW1); experiment: SARM1 TIR NADase inhibitors, cell lysate, NAD-Glo luminescence (AID 1508614;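 active = compound whose remaining NAD level is above about 45 nM, limit read from the data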;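 note: higher remaining NAD means stronger inhibition of SARM1 NADase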); settings: SAM-TIR HEK293T lysate NADase, at 1 µM, stronger effect = higher value
# [17] = target: Mitogen-activated protein kinase 7 (Homo sapiens) (UniProt Q13164); experiment: ERK5 transactivation activators in reporter cells, primary screen, cell-based, HTS (AID 1508626;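 active = luciferase signal above three times the same-plate solvent-only control wells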;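 note: luciferase driven by Gal4-ERK5 fusion binding five Gal4 sites before minimal TATA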); settings: HeLa Gal4-ERK5 transactivation, 18 h, at 5 µM, stronger effect = higher value
# [18] = viability rescue of complex I mutant cybrids, primary screen, cell-based, galactose medium, ATP luminescence (AID 1645843;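 active = z-score of at least 1.8 in each of two replicates, scored against plate mean and spread of sample wells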;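 note: positive z means more ATP and so rescue of galactose-driven cybrid death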); settings: complex I mutant cybrid cells, 72 h, stronger effect = higher value
# [19] = kinase inhibitors against Plasmodium liver-stage infection, cell-based, known kinase inhibitor set, luminescence, hepatoma host viability (AID 624392; call rule not given here;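 note: infected cells incubated roughly two days before readout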); settings: Plasmodium liver stage in hepatoma cells, luciferase luminescence, concentration not given here; liver cell % of control: measured here: host liver cell viability; parasite % of control: stronger effect = lower value
# [20] = measured here: combination with BGB IC40, at 0.05 µM
# [21] = measured here: combination with cisplatin, at 0.5 µM
# [22] = measured here: combination with cisplatin, at 5 µM
# [23] = measured here: combination with BGB at IC20, at 0.5 µM
# [24] = measured here: combination with cisplatin at IC20, at 0.5 µM
# [25] = measured here: combo with BGB at IC20, at 0.5 µM
# [26] = measured here: combo with cisplatin at IC20, at 0.5 µM
# [27] = measured here: inhibition with BGB combination, at 0.05 µM
# [28] = measured here: inhibition with cisplatin combination, at 0.05 µM
# [29] = BGB combination, concentration series, at 5 µM
# [30] = cisplatin combination, concentration series, at 5 µM
# [31] = measured here: combo with BGB IC20, at 0.5 µM
# [32] = measured here: combo with cisplatin IC20, at 0.5 µM
# [33] = measured here: with BGB IC20 combination, at 0.5 µM
# [34] = measured here: with cisplatin IC20 combination, at 0.5 µM
# Chain of NAD(+) hydrolase SARM1 (Homo sapiens) (Q6SZW1 whole entry, looked up, the tested form may be a part): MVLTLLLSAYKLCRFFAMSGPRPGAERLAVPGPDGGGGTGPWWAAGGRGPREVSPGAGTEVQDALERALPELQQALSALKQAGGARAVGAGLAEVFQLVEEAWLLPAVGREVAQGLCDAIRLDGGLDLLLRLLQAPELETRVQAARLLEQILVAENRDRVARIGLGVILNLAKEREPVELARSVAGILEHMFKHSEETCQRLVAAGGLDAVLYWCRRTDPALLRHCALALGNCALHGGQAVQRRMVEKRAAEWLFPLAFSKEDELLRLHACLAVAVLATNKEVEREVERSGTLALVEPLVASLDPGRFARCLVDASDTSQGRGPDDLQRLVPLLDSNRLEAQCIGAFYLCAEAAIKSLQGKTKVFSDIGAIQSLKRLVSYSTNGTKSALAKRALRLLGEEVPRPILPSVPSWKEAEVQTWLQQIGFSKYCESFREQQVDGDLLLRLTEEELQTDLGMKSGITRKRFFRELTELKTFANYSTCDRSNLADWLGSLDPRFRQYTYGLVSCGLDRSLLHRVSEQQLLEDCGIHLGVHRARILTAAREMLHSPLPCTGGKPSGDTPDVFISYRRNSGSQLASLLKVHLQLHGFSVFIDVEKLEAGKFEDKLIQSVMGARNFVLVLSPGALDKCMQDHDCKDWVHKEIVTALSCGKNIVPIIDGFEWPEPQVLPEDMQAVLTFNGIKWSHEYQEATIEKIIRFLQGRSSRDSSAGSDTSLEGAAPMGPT
# Chain of Mitogen-activated protein kinase 7 (Homo sapiens) (Q13164 whole entry, looked up, the tested form may be a part): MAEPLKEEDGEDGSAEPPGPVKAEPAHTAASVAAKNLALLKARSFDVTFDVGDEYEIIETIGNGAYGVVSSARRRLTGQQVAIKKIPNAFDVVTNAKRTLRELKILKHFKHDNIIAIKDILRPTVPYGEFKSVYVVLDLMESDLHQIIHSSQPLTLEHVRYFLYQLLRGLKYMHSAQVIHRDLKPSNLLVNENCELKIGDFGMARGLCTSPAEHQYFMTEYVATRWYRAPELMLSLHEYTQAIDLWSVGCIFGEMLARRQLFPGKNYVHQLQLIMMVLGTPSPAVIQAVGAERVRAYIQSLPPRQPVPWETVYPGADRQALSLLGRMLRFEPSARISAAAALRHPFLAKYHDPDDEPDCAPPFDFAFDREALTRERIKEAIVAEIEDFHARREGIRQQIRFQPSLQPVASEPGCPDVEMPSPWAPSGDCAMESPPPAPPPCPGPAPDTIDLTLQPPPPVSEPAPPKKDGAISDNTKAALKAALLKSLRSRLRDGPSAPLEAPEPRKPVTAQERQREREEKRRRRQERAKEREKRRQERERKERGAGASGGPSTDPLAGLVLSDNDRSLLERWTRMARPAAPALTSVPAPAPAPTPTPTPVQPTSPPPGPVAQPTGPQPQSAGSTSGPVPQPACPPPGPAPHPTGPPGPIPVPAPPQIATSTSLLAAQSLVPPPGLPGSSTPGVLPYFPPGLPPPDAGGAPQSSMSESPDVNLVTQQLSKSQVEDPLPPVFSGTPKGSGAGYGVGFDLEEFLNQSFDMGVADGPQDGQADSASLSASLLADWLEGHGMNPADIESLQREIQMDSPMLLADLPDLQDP
smiles,measurement,setting,value
O=C(/C=C/c1cccc(S(=O)(=O)Nc2ccccc2)c1)NO,inhibition,[1]; at 0.5 µM,31.6% (inactive)
same,inhibition,[1]; [20],-40%
same,inhibition,[1]; [21],39.8%
same,inhibition,[1]; [22],99.9%
same,inhibition,[2]; at 0.5 µM,-17% (inactive)
same,inhibition,[2]; [23],-63.8%
same,inhibition,[2]; [24],6.33%
same,inhibition,[3]; at 0.5 µM,86.6% (active)
same,inhibition,[3]; [25],88.4%
same,inhibition,[3]; [26],99%
same,inhibition,[4]; at 0.5 µM,41% (inactive)
same,inhibition,[4]; [27],-3.28%
same,inhibition,[4]; [28],9.18%
same,inhibition,[5]; at 0.5 µM,37.4% (inactive)
same,inhibition,[5]; [21],58.7%
same,inhibition,[5]; [22],105%
same,inhibition,[6]; [29],99.6%
same,inhibition,[6]; at 0.5 µM,41.8% (inactive)
same,inhibition,[6]; [30],120%
same,inhibition,[7]; at 0.5 µM,31.9% (inactive)
same,inhibition,[7]; [31],38.1%
same,inhibition,[7]; [32],9.25%
same,inhibition,[8]; at 0.5 µM,90.5% (active)
same,inhibition,[8]; [33],88.7%
same,inhibition,[8]; [34],91.2%
same,inhibition,"[8]; single agent, at 0.05 µM",-2.13%
same,inhibition,"[8]; single agent, at 5 µM",85.5%
O=C1c2ccccc2-[n+]2ccc3c([nH]c4ccccc43)c21,parasite load remaining,[9],1.89% (inactive)
same,viability,[9],32.8%
CCCNC(=O)[C@H]1O[C@@H]1C(=O)N[C@H](C(=O)N1CCC[C@H]1C(=O)OC)C(C)CC (stereo partly specified),fold fluorescence,[10],3.89 [at 125.8 µM] (inactive)
C#Cc1cccc(Nc2ncnc3cc(OC)c(OCCCCCCC(=O)NO)cc23)c1,inhibition,[1]; at 0.5 µM,72.7% (inactive) and 57.9% (inactive)
same,inhibition,[1]; [20],-16.6% and -26.1%
same,inhibition,[1]; [21],88.8% and 73.7%
same,inhibition,[1]; [22],101% and 99%
same,inhibition,[2]; at 0.5 µM,-70.6% (inactive) and -57.7% (inactive)
same,inhibition,[2]; [23],-40.2% and -108%
same,inhibition,[2]; [24],-130% and -17.7%
same,inhibition,[3]; at 0.5 µM,45.5% (inactive) and 17.9% (inactive)
same,inhibition,[3]; [25],34.3% and 16.8%
same,inhibition,[3]; [26],84.2% and 39.1%
same,inhibition,[4]; at 0.5 µM,58.9% (inactive) and 21.7% (inactive)
same,inhibition,[4]; [27],-23% and -18.1%
same,inhibition,[4]; [28],7.84% and -0.343%
same,inhibition,[5]; at 0.5 µM,80.6% (active) and 5.75% (inactive)
same,inhibition,[5]; [21],96% and 17.9%
same,inhibition,[5]; [22],99.8% and 105%
same,inhibition,[6]; [29],108% and 106%
same,inhibition,[6]; at 0.5 µM,64.7% (inactive) and 19.7% (inactive)
same,inhibition,[6]; [30],128% and 122%
same,inhibition,[7]; at 0.5 µM,63.5% (inactive) and 39.1% (inactive)
same,inhibition,[7]; [31],58% and 34.9%
same,inhibition,[7]; [32],64.7% and 42.3%
same,inhibition,[8]; at 0.5 µM,34.3% (inactive) and 15.2% (inactive)
same,inhibition,[8]; [33],17.9% and 26.4%
same,inhibition,[8]; [34],41.6% and 7.54%
same,inhibition,"[8]; single agent, at 0.05 µM",-39.2% and -32.8%
same,inhibition,"[8]; single agent, at 5 µM",97.8% and 92.8%
CC(=O)O[C@H]1C[C@@H]2CC[C@@H]3[C@H](CC[C@@]4(C)[C@H]3C[C@H]([N+]3(C)CCCCC3)[C@@H]4OC(C)=O)[C@@]2(C)C[C@@H]1[N+]1(C)CCCCC1,period change,[11],-0.015 h (inactive)
same,survival,[12],6.75 (inactive)
same,parasite load remaining,[9],119% (inactive) and 39.7% (inactive)
same,viability,[9],75.7% and 111%
same,inhibition,[13],1% (inactive)
same,fluorescence ratio (interference),[14],1 (inactive)
same,outcome,[15],inactive
same,remaining NAD,[16],10 nM (inactive)
same,luciferase signal,[17],40 AU (inactive)
same,z-score,[18],0.28 (inactive) and 0.73 (inactive)
CN[C@@H]1C[C@H]2O[C@@](C)([C@@H]1OC)n1c3ccccc3c3c4c(c5c6ccccc6n2c5c31)C(=O)N[C@H]4O,parasite load remaining,[9],74.5% (inactive)
same,viability,[9],61%
Cn1c(=O)n(-c2ccc(C(C)(C)C#N)cc2)c2c3cc(-c4cnc5ccccc5c4)ccc3ncc21,liver cell % of control,[19],79.1% and 72.9%
same,parasite % of control,[19],288% (inactive) and 494% (inactive) and 6.49% (inactive)
